{"source": "PubChem BioAssay AID651692", "about": "(Broad Institute, 2012)", "note": "Results with a measured potency or affinity are listed apart. Values without a mark were called inactive.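 Rule for the calls: active = fitted half-maximal concentration for loss of cell signal no higher than twice the top valid tested concentration; inconclusive = flat curve at 30 to 70% inhibition, or poor fit; inactive = flat within 30%, signal rise, or potency above limit.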", "data": [{"assay": "MDA-MB-231 cell growth inhibition, dose response, cytotoxicity control for RAD54 inhibitor project, CellTiter-Glo luminescence, cherry-pick (AID 651692);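 note: 0% = median of sample compound wells and -100% = staurosporine control wells; more negative values mean stronger loss of viable cell signal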", "conditions": "MDA-MB-231 viability, 24 h; series mostly up to 26 µM; activity change, negative = growth inhibition: at the top concentration", "units": {"activity change, negative = growth inhibition": "%"}, "values": [{"smiles": "Cc1cc2ccc3ccccc3c2cc1CN(C)C", "activity change, negative = growth inhibition": -5.15}, {"smiles": "CCCCN(CC)CCCNC(=S)Nc1ccc2nc(N3CCN(C)CC3)cc(C)c2c1", "activity change, negative = growth inhibition": -1.01}, {"smiles": "Cc1cccc2cc3c(N)c(C#N)sc3nc12", "activity change, negative = growth inhibition": 6.75}, {"smiles": "Cn1c2ccccc2c(=O)c2cc(NCCCN3CCOCC3)ccc21", "activity change, negative = growth inhibition": 7.21}, {"smiles": "CCOC(=O)c1cnc2ccc(OC)cc2c1Nc1ccc(N2CCN(C)CC2)cc1", "activity change, negative = growth inhibition": -2.13}, {"smiles": "CN1CCc2[nH]c3ccc(C(=O)NN)cc3c2C1", "activity change, negative = growth inhibition": -1.61}, {"smiles": "COc1ccccc1NC(=O)CNC(=O)c1ccccc1", "activity change, negative = growth inhibition": 12.8}, {"smiles": "Cc1nc2ccccc2c2oc(C(=O)NCCN3CCN(C)CC3)cc12", "activity change, negative = growth inhibition": 5.38}, {"smiles": "COc1cc2nc(NCCCN3CCN(C)CC3)n3nc(-c4ccccc4)nc3c2cc1OC", "activity change, negative = growth inhibition": -7.21}, {"smiles": "Cc1cccn2c(=O)c3cc(C(=O)NC4CCCC4)c(=N)n(CCCN4CCOCC4)c3nc12", "activity change, negative = growth inhibition": -2.59}, {"smiles": "COc1ccc2cc3cc(C(=O)NCCCN4CCOCC4)oc3nc2c1", "activity change, negative = growth inhibition": 17.1}, {"smiles": "COc1cccc2sc3cc(NCC[C@@H]4CCCN4C)ccc3c(=O)c12", "activity change, negative = growth inhibition": 2.12}, {"smiles": "COCCCNCCC(CCC(C)C)c1ccc2c(c1)OCO2", "note": "(stereo not drawn)", "activity change, negative = growth inhibition": 0.637}, {"smiles": "COc1ccc(CCNC(=O)c2cc3c(=O)n4cccc(C)c4nc3n(CCCN3CCOCC3)c2=N)cc1", "activity change, negative = growth inhibition": -5.54}, {"smiles": "N=c1n(CCN2CCCCC2)c2ccccc2n1CC(=O)c1cccc([N+](=O)[O-])c1", "activity change, negative = growth inhibition": -13.2}, {"smiles": "CN(C)CCCNc1c2c(nc3ccccc13)CCC2", "activity change, negative = growth inhibition": -11.5}, {"smiles": "CCN(CC)CCN1C(=O)c2cccc3cc(N)cc(c23)C1=O", "activity change, negative = growth inhibition": 5.41}, {"smiles": "CC(=O)Nc1cc(-c2ccc(N3CCN(C)CC3)cc2)cn2c(-c3ccc(S(C)(=O)=O)cc3)cnc12", "activity change, negative = growth inhibition": -10.1}]}]}
